# B2AR arrestin: qHTS assay of beta-arrestin-biased ligands of beta2-adrenergic receptor; beta-arrestin recruitment to beta2AR, cell-based reporter; Potency, µM (titrated, usually from 46.1 µM), usual class: activators; 330,000 tested, 0.02% active; further: nearly all actives have a fitted effect of over 65% in size
# DRD3 agonist: qHTS of D3 Dopamine Receptor Agonist: qHTS | D3R DiscoveRx beta-arrestin cells, luminescence, 90 min | max activation, % | 410,000 tested, 0.58% active | AID 652048, 2013; in the data active means max activation above about 30%
# Target sequence (P35462 whole entry, looked up): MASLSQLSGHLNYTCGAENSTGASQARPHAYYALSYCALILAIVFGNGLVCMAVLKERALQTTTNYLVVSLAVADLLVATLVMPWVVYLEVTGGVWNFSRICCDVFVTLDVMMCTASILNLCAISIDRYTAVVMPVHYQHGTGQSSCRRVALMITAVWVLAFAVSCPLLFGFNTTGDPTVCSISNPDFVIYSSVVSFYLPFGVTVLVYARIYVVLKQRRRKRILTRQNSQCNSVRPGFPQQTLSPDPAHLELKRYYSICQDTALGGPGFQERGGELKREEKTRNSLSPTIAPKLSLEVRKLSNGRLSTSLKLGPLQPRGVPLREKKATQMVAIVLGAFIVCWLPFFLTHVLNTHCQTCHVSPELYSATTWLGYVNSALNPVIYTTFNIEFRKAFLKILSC
#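 Agonist mode: compounds and dopamine controls were applied to plated cells for 90 min at 37 degrees C after an overnight attachment at 1500 cells/well. Luminescent read-out followed 30 - 60 minutes at room temperature with DiscoveRx detection reagent.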
# mIDH1 inhibitor: qHTS for Inhibitors of mutant isocitrate dehydrogenase 1 (IDH1): qHTS; Isocitrate dehydrogenase [NADP] cytoplasmic (Homo sapiens), O75874; IDH1-R132H enzyme, NADPH consumption, diaphorase/resazurin fluorescence; Potency, µM (doses to about 76.6 µM), usual class: inhibitors; 390,000 tested, 0.093% active; AID 602179, 2012; further: nearly all actives have a fitted effect of over 65% in size
#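 IDH1-R132H (0.5 ug/mL) preincubated 30 min with compound, then NADPH (0.016 mM) and alpha-KG (2 mM) added; 80 min at RT, pH 7.5. Remaining NADPH coupled via diaphorase/resazurin to fluorescence (540/590 nm); concentration-response curves normalized to no-enzyme control.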
# D3 antag: qHTS of D3 Dopamine Receptor Antagonist: qHTS; 360,000 tested, 2.5% active; max response, negative = inhibition, %; D(3) dopamine receptor (Homo sapiens), P35462; D3R cells, DiscoveRx beta-arrestin luminescence, antagonist mode; stronger effect = lower value; AID 652054, 2013; in the data active means max response below about -50%; inconclusive means no clear call, values can overlap the other calls
#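 Cells expressing the human receptor were seeded at 1500 cells/well, incubated overnight at 37 degrees C in 5% CO2, then exposed to library compounds with dopamine controls for 90 minutes at 37 degrees C before luminescent detection.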
# Integrin act MD: qHTS for Activators of Integrin-Mediated Alleviation for Muscular Dystrophy; alpha7betagal myoblasts, beta-gal FDG fluorescence, 48 h; Potency, µM (titrated, usually from 38.3 µM), hits mostly activators; 350,000 tested, 0.064% active; AID 624291, 2012; further: nearly all actives have a fitted effect of over 60% in size
#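 Alpha7betagal+/- myoblasts (passage 13) were plated 16-24 hr, then exposed to compounds (1:260 dilution of DMSO stock) for 48 hours at 37C. After MPER lysis, β-galactosidase reporter activity was read as FDG fluorescence (ex 480/em 540) after 30 minutes.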
# A number is an active result; 0 = inactive; ? = inconclusive; - = not tested or not shown. Compounds with a hit are over-represented: about 2.9% of the library has one in this group of screens. Unless noted, the call rests on the fitted dose curve; in most records, active means well fitted curve in the direction sought with a large enough effect; inconclusive means small, poorly fitted or top-dose-only effect, or another doubt; inactive means no such curve, though single readings can be large; an effect the other way counts as inactive or inconclusive.
SMILES,B2AR arrestin,DRD3 agonist,mIDH1 inhibitor,D3 antag,Integrin act MD
Cc1ccc(NC(=O)CN2C(=O)NC3(CCCCCC3)C2=O)cc1Cl,0,0,0,0,0
O=C(Nc1ccc(Oc2cccnc2)cc1)c1ccccc1Cl,0,0,0,0,10µM
NS(=O)(=O)c1ccc(NNC(=O)c2ccc(Br)o2)c([N+](=O)[O-])c1,0,0,0,-64.9,0
COc1cc(O)cc(/C=C/c2ccccc2)c1,-,69.7,0,0,0
COc1ccc(N(C(=O)CCC(=O)Nc2cc(C)on2)C(C(=O)NC2CCCC2)c2ccco2)cc1 (configuration not stated),0,0,0,0,0
CCCOc1ccc(OCCNC2CCCC2)cc1,0,0,0,0,0
Cc1nc(C(F)(F)F)ccc1C(=O)N1CCC1(C)C(=O)NCc1cccs1 (configuration not stated),-,0,-,-90.7,-
CCn1c(=O)cc(SCC(=O)NCCCN2CCN(c3ccc(F)cc3)CC2)c2ccccc21,0,0,0,-67.9,0
CN(C1=C(NC(=O)c2ccc(Cl)cc2)C(=O)c2ccccc2C1=O)c1ccccc1,0,0,0,-52,0
Nn1c(CN2CCCCC2)nc2ccccc2c1=O,0,0,0,-91.4,0
CCCN1C(=O)C2(c3ccccc31)c1c(oc3ccc(F)cc3c1=O)C(=O)N2CCCOC(C)C (configuration not stated),-,0,0,-,-
CN(C)C(CNC(=S)Nc1cccc(Cl)c1)c1ccccc1 (configuration not stated),0,0,0,-70,0
O=C(NCCc1ccccc1)c1c[nH]c2c(F)cccc2c1=O,0,0,0,-50,0
CCN(CC)CCNC(=O)c1[nH]c2ccc(OCc3ccccc3)cc2c1C,0,0,0,-86.0,0
Cc1c(C(=O)N2CCCCC2)c(S(=O)(=O)Nc2cccc(Br)c2)c(C)n1C,0,0,0,0,10µM
C=C(CN(C)C)C(=O)c1ccc(C)cc1C,-,0,0,-88,0
Cc1nc(N2CCC(C)CC2)c2c(C)c(C(=O)Nc3ccccc3C(F)(F)F)sc2n1,0,31,0,0,0
Nc1cccc([N+](=O)[O-])c1,0,0,0,0,0
COCCNC(=O)C1(C)CCCN(Cc2ccc(-c3ccccn3)cc2)C1 (configuration not stated),-,0,-,0,-
CC1(C(=O)Nc2ccc3c(c2)OCO3)Cc2c(-c3ccc4c(c3)OCO4)ccnc2O1 (configuration not stated),-,0,-,0,-
CCOC(=O)C1=C(c2ccccc2)N=c2s/c(=C\c3ccc(O)cc3)c(=O)n2C1c1cccs1 (configuration not stated),0,0,0,-57,0
O=C(CN1CCC(n2nnc3cc(F)ccc32)CC1)NC1CCCCC1,0,0,0,-85.5,0
CC(=O)N(c1cccc(Br)c1)C1C=CS(=O)(=O)C1 (configuration not stated),0,0,0,-67,0
Cc1oc(-c2ccc(Cl)cc2)cc1C(=O)NC1CCN(Cc2ccccc2)CC1,0,0,0,-65.1,0
O=C(NCCN1C(=O)S/C(=C\c2ccc(Cl)c(Cl)c2)C1=O)c1cnccn1,0,0,0,0,0
SMILES,B2AR arrestin,DRD3 agonist,mIDH1 inhibitor,D3 antag,Integrin act MD
O=c1c2ccccc2nc(N2CCN(c3cccc(Cl)c3)CC2)n1-c1ccccc1,-,0,0,-,-
CC(C)N1CC=C2C(C#N)=C(N)C(C#N)(C#N)[C@H](c3ccoc3)[C@H]2C1,0,-,-,-,-
Cc1ccc(S(=O)(=O)N(CC(=O)NCCC2=CCCCC2)Cc2ccccc2F)cc1,0,0,0,-74,0
O=C(CCS(=O)(=O)Cc1ccc(Cl)cc1)NCCCN1CCN(c2ccccc2F)CC1,0,0,0,-70,0
CC(=O)c1c(C)n(-c2cccc(C)c2)c2ccc(OC(=O)COc3ccccc3)cc12,-,0,0,-,-
O=C(N/N=C/c1sc(N2CCOCC2)nc1-c1ccccc1)c1ccc(O)cc1,0,0,0,0,0
COc1ccc(N(C)C(=O)c2cc(S(=O)(=O)N3CCc4ccccc43)cn2C)c(OC)c1,-,0,-,-,-
OC(COc1ccc(Cl)c2ccccc12)CN1CCN(c2ccccn2)CC1 (configuration not stated),0,72,0,0,0
CCSc1nnc(NC(=O)C(NC(=O)c2ccc(Cl)cc2)C(C)C)s1 (configuration not stated),0,0,0,-60.6,0
Cc1ccc(C(C)C)cc1OCC(=O)N/N=C/c1ccc2c(c1)OCCO2,0,48.1,0,0,0
N#Cc1c(-c2ccc(Cl)cc2)cc(-c2cccs2)nc1SCC(=O)O,0,0,0,0,0
CCOC(=O)c1cccc(NC(=O)C2CCN(S(=O)(=O)c3ccc4c(c3)oc(=O)n4C)CC2)c1,-,0,0,-,-
Cc1nnc(SCC(=O)Nc2cccc(S(=O)(=O)N(C)c3ccccc3)c2)s1,0,34,0,0,0
CNC(=O)COc1ccc(Nc2nnc(-c3ccc(C)c(S(=O)(=O)NC(C)(C)C)c3)c3ccccc23)cc1,-,0,0,-,-
O=c1oc2ccccc2c(Cl)c1CN1CCCCC1,0,0,0,-76.3,0
COc1ccc(Nc2nc3c(S(=O)(=O)c4ccccc4)nnn3c3ccc(Cl)cc23)c(OC)c1,-,0,0,-,-
C[C@@H]1CN([C@H](C)CO)S(=O)(=O)c2ccc(Br)cc2O[C@@H]1CN(C)Cc1ccc(C(=O)O)cc1,-,0,0,0,0
COCCn1c(C)cc(C(=O)CSc2nc(C)nc3sc4c(c23)CCC4)c1C,-,54,0,0,0
O=C(NCCCN1CCCC1)C1CCN(C(=O)c2cc3sccc3n2Cc2ccc(F)cc2)CC1,0,0,0,-52,0
CCCCCCC(C)n1[nH]c(=O)c2c(C)cc(C)nc21 (configuration not stated),0,0,0,0,0
C/C(=N/NC(=O)CN1CCN(S(=O)(=O)c2ccc(C)cc2)CC1)c1cccc(O)c1,0,0,0,0,0
COc1cccc(-n2ccnc2SCC(=O)Nc2c(C)cc(C)cc2C)c1,-,0,0,-,-
O=C(CN1CCN(c2ccccc2)CC1)N1CCc2ccccc21,0,0,0,?,0
CCOC(=O)c1ccc(NC(=O)N2CC3CCCN3c3ccccc32)cc1 (configuration not stated),-,0,0,-,-
CCN(c1ccccc1)S(=O)(=O)c1ccc2[nH]cc(C(=O)NCc3ccc(C)cc3)c(=O)c2c1,-,0,0,-,-
CN(C)CCCNc1nc2cc(-c3cccc(Cl)c3)sc2c(=O)n1C,-,0,-,-60,-

# Source: PubChem BioAssay
